From PubChem
CDK5 p35 inh: inhibitors of human CDK5/p35 kinase, primary screen, biochemical, single concentration. inhibition, % at 10 µM. AID 488839, 2010. actives 0.01% (n = 330,000). Recombinant CDK5/p35, ADP-Glo luminescence, 60 min;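 active = highest replicate inhibition of at least 50% and at least 75% of replicates reaching 50%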;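 note: plate controls were DMSO neutral control for no effect and GW8510 at 10 µM for full effect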
Target sequence (Q00535 whole entry, looked up): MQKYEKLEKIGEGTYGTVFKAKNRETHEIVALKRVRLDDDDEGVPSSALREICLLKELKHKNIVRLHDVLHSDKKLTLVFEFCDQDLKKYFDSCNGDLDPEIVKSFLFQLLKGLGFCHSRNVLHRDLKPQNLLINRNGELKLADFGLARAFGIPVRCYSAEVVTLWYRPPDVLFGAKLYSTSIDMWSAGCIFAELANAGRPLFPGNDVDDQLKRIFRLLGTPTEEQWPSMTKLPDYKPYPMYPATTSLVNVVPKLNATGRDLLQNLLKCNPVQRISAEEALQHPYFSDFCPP
Target sequence (Q15078 whole entry, looked up): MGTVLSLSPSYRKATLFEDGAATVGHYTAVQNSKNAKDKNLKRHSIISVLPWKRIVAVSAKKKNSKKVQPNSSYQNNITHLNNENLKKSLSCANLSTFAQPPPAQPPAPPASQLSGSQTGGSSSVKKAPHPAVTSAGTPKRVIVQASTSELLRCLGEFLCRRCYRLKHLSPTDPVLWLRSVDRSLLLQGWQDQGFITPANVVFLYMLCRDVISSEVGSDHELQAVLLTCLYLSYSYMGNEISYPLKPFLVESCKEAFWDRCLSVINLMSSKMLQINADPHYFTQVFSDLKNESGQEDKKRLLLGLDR
dFosB act: activators of delta FosB homodimer, primary screen, biochemical, fluorescence polarization, TAMRA-CDK5 oligo, single point | activation, % at 25 µM | actives 0.99% (n = 340,000) | purified delta FosB; percent of positive-control signal above neutral wells | Protein FosB (Mus musculus), P13346;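 active = mean activation above about 17%, with every replicate also reaching it, limit read from the data, passing the limit was not always enough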
PglD DTNB: C. jejuni PglD acetyltransferase inhibitors, primary screen, biochemical, DTNB colorimetric, single point; UDP-N-acetylbacillosamine N-acetyltransferase PglD (Campylobacter jejuni); purified PglD enzyme, DTNB colorimetric CoA detection; inhibition, % at 12.5 µM; actives 0.098% (n = 360,000); in the data active = inhibition above about 16%, passing the limit was not always enough
SIRT5 inh: SIRT5 desuccinylase inhibitors, primary screen, biochemical, fluorescence imaging, single point, set 5; NAD-dependent protein deacylase sirtuin-5, mitochondrial (Homo sapiens), Q9NXA8; Purified SirT5, succinyl-peptide AMC, trypsin-coupled fluorescence; inhibition, % at 15 µM; actives 1.1% (n = 330,000); AID 652115, 2013; in the data active = inhibition above about 15%
PvdQ inh: P. aeruginosa PvdQ acylase inhibitors, primary screen, biochemical, fluorescence, plate reader and imaging, single point. PvdQ acylase [Pseudomonas aeruginosa LESB58]. purified PvdQ acylase. inhibition, % at 10 µM. actives 0.063% (n = 340,000). AID 488965, 2010; in the data active = inhibition above about 30%, passing the limit was not always enough;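 note: 0% = vehicle neutral wells and 100% = reference inhibitor wells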
FGF22 binding: binders of human FGF22 protein, primary screen, FGF22 synaptogenesis inhibitor project, biophysical, thermal shift, single point. Fibroblast growth factor 22 (Homo sapiens), Q9HCT0. AID 651658, 2012. activity (Tm shift, normalised), % at 9.99 µM. recombinant FGF22 thermal shift, SYPRO orange fluorescence; percent of sucrose octasulfate shift, DMSO zero. actives 1.5% (n = 340,000);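 active = mean Tm shift, scaled 0 neutral to 100 positive control, at about 1.3% or above, every replicate too, limit read from the data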
Numbers without * were called inactive. In the library only some 2.8% were active in any assay of this set; here they are far more common.

Screening Cc1noc(C)c1NC(=O)Nc1ccc2c(c1)C(=O)N([C@H](C)CO)C[C@H](C)[C@@H](CN(C)Cc1ccc(C(F)(F)F)cc1)OCCCC[C@@H](C)O2 returned PglD DTNB 1.1, SIRT5 inh 26.2* and FGF22 binding -0.2.
Screening NC(=O)COC(=O)/C=C/c1cccc(Br)c1 returned CDK5 p35 inh -0.1, dFosB act 5.9, SIRT5 inh -0.2, PvdQ inh 2.8 and FGF22 binding 43.0*.
For COCCNC(=O)c1cc2sc3ccccc3c2s1 the results were CDK5 p35 inh -0.3, dFosB act -1.1, PglD DTNB 0.7 and PvdQ inh -5.6.
CCN1C(=O)[C@@H]2[C@@H](c3ccc(-c4ccc(OC)cc4)cc3)N3CCC[C@@]3(C(=O)OC)[C@@H]2C1=O was read as CDK5 p35 inh -0.6, dFosB act -4.6, PglD DTNB -4.1, SIRT5 inh 0.9, PvdQ inh -8.4 and FGF22 binding 43.9*.
For CCC(=O)N(C)C[C@@H]1Oc2cc(C#CC3CC3)ccc2S(=O)(=O)N([C@@H](C)CO)C[C@H]1C the results were PglD DTNB -1.1, SIRT5 inh -0.6 and FGF22 binding -0.3.
`C[C@@H]1CN([C@@H](C)CO)C(=O)c2cc(-c3cncnc3)cnc2O[C@@H]1CN(C)C(=O)Cc1ccccc1` gave PglD DTNB 5.0, SIRT5 inh 1.7 and FGF22 binding -0.2.
Cc1cccc(NC(=O)Cn2c(O)c(N=NC(N)=S)c3ccccc32)c1 was read as CDK5 p35 inh -4.6, dFosB act 40.5*, PglD DTNB -4.1, SIRT5 inh -0.6, PvdQ inh -6.4 and FGF22 binding 0.0.
O=C(C[C@@H]1CC[C@H]2[C@@H](COC[C@H](O)CN2CCC(F)(F)F)O1)N1CCC(Cc2ccccc2)CC1 was read as PglD DTNB -1.3, SIRT5 inh 17.0* and FGF22 binding -0.1.
Screening Cc1noc(C)c1NC(=O)N[C@H]1CC[C@H](CCNC(=O)C2CC2)O[C@H]1CO returned PglD DTNB -2.8, SIRT5 inh 17.9* and FGF22 binding -0.2.
For C/C=C/c1ccccc1[C@H]1[C@@H](CO)N(C(=O)NC2CCCCC2)[C@H]1C#N the results were SIRT5 inh 0.1 and FGF22 binding -0.2.
Screening CC(C)CC#Cc1ccc2c(c1)O[C@H](CN(C)C(=O)c1cccc(F)c1)[C@H](C)CN([C@H](C)CO)S2(=O)=O returned PglD DTNB -4.2, SIRT5 inh 2.9 and FGF22 binding -0.6.
`Nc1nnc(CC(=O)N/N=C/c2ccc(-c3cccc(C(=O)O)c3)o2)s1` gave CDK5 p35 inh -1.0, dFosB act -0.1, PglD DTNB -1.1, SIRT5 inh 19.7*, PvdQ inh 5.9 and FGF22 binding 0.0.
COc1ccc(S(=O)(=O)N(C)C[C@@H]2Oc3ccc(NC(=O)Cc4ccccc4)cc3C(=O)N([C@H](C)CO)C[C@H]2C)cc1 was read as PglD DTNB 4.2, SIRT5 inh -0.8 and FGF22 binding 0.1.
Screening CN(C)CC(=O)Nc1ccc2c(c1)[C@H]1C[C@H](CC(=O)NCCN3CCCCC3)O[C@H](CO)[C@H]1O2 returned PglD DTNB -1.9, SIRT5 inh -4.4 and FGF22 binding -0.4.
Screening C[C@@H]1CN([C@H](C)CO)C(=O)Cc2cc(NC(=O)c3ccncc3)ccc2O[C@H]1CN(C)C(=O)Nc1cccc2ccccc12 returned PglD DTNB -0.3 and SIRT5 inh 7.0.
Screening Cc1cc(C)c(NS(=O)(=O)c2ccccc2)c(C)n1 returned FGF22 binding 43.3*.
Screening Cc1ccc2nc(/C(C#N)=C/c3ccccc3C(=O)O)[nH]c2c1 returned CDK5 p35 inh -0.6, dFosB act 2.7, PglD DTNB -2.9, SIRT5 inh 4.6, PvdQ inh -13.1 and FGF22 binding 0.0.
Screening C[C@@H]1CCCCO[C@@H](CN(C)C)[C@H](C)CN([C@H](C)CO)C(=O)c2cc(NC(=O)Nc3ccc(C(F)(F)F)cc3)ccc2O1 returned PglD DTNB -1.2, SIRT5 inh -5.4 and FGF22 binding -0.8.
`O=C(COC(=O)/C=C/c1cccc(Br)c1)NC1CCCC1` gave CDK5 p35 inh 0.9, dFosB act -7.0, PglD DTNB -3.4, SIRT5 inh -1.8, PvdQ inh -0.6 and FGF22 binding -0.2.
For COC1CCN(C(=O)CC2C(=O)NCCN2CC2CCCCC2)CC1 (stereo not drawn) the results were CDK5 p35 inh -0.1, dFosB act -6.2, SIRT5 inh 1.3, PvdQ inh -18.2 and FGF22 binding 43.1*.
Screening Cc1ccc(/C=C/C(=O)N2CC(=O)Nc3ccccc32)o1 returned CDK5 p35 inh 0.4, dFosB act -7.2, SIRT5 inh 0.7, PvdQ inh -1.5 and FGF22 binding 44.0*.
Screening CCOc1cc2nc3c4ccccc4n(C)c3nc2cc1OCC returned CDK5 p35 inh -0.7, dFosB act -13.1, SIRT5 inh -2.2, PvdQ inh -20.8 and FGF22 binding -0.1.
Screening NS(=O)(=O)c1ccc(NC(=O)COC(=O)COc2ccccc2)cc1 returned CDK5 p35 inh 0.5, dFosB act -5.0, SIRT5 inh -5.5, PvdQ inh 4.0 and FGF22 binding 0.0.
Screening Cc1ccc(CN2C(=O)NC(Cc3c[nH]c4ccccc34)C2=O)cc1 (stereo not drawn) returned CDK5 p35 inh -0.8, dFosB act 2.6, PglD DTNB -2.2 and PvdQ inh -18.0.
`CCOC(=O)C1=C(CS(=O)(=O)c2ccccc2)NC(=O)NC1c1cccc(OC)c1` (stereo not drawn) gave CDK5 p35 inh -3.2, dFosB act -6.4, SIRT5 inh 0.2, PvdQ inh -10.8 and FGF22 binding 43.9*.
`C[C@@H]1CN([C@@H](C)CO)C(=O)c2cc(NS(=O)(=O)c3ccccc3)ccc2O[C@@H](C)CCCCO[C@H]1CN(C)S(=O)(=O)c1ccc(Cl)cc1` gave SIRT5 inh 16.4* and FGF22 binding -0.5.
For CCOc1cc(N2CCOCC2)c(OCC)cc1NC(=O)COC(=O)COc1cc(C)cc(C)c1 the results were CDK5 p35 inh 2.3, dFosB act -1.9, PglD DTNB 2.5, SIRT5 inh 1.7, PvdQ inh -5.7 and FGF22 binding 0.0.
